Assay results reported in PubChem BioAssay AID624296 (National Center for Advancing Translational Sciences (NCATS), 2012).
Out of some 350,000 compounds screened, about 9,900 (2.8%) were called active. About 15% were inconclusive and are not listed. Calls come from the whole dose curve; as a rule, active = well fitted activation curve with a large enough effect; inconclusive = small, poorly fitted or top-dose-only effect; inactive = no such curve, though single readings can be large or run the other way. The full list was thinned out, with actives kept by preference.

Experiment: A quantitative high throughput screen for small molecules that induce DNA re-replication in MCF 10a normal breast cells. For activity, positive = re-replication: % of control where 0% means no effect. Note: nearly all actives have a fitted effect of over 50% in size.
Settings: MCF 10A DNA re-replication, Hoechst nuclear intensity, 48 h; series mostly up to 46.1 µM; activity, positive = re-replication: at the top concentration
Potency is the fitted concentration of half-maximal effect.

SMILES | activity, positive = re-replication | Potency
c1ccc(CSc2ncnc3c2sc2nc(N4CCOCC4)c4c(c23)CCCC4)cc1 | 7.01% (inactive) | –
COc1ccc(-c2nnc(-c3ccc4ccccc4c3)o2)cc1 | 1.89% (inactive) | –
O=C(Nc1ccc(Br)cn1)c1ccc([N+](=O)[O-])cc1Cl | -1.49% (inactive) | –
CC(=O)Nc1ccc(S(=O)(=O)Nc2ccc(N3CCCCC3)cc2)cc1 | -20.7% (inactive) | –
Cc1c(C)n(Cc2ccc(Cl)cc2)c2ccc(C(=O)NCCCN3CCOCC3)cc12 | – | 23.1 µM (active)
Cc1ccsc1C(=O)NC1CCCCC1C (stereo unspecified) | 4.61% (inactive) | –
COc1ccc(NS(=O)(=O)c2ccc(N3CCOCC3)c(NC(=O)/C=C/C(=O)O)c2)cc1 | -2.55% (inactive) | –
COC(=O)Cc1c(-c2[nH]c3ccccc3c2CC(=O)OC)[nH]c2ccccc12 | 16% (inactive) | –
CCOc1ccc(-c2n[nH]c(C)c2-c2ccccn2)c(O)c1 | 25.8% (inactive) | –
Cc1ccccc1SCC(=O)OCC(=O)N1CC(=O)Nc2ccccc21 | -1.01% (inactive) | –
COCCN1C(=O)N[C@@H](c2ccccc2)C(C(=O)OC)=C1C | -17.4% (inactive) | –
O=C(O)C1C2C=CC(O2)C1C(=O)Nc1ccccn1 (stereo unspecified) | -41% (inactive) | –
CC[C@]12c3[nH]c4ccc(OC)cc4c3CCN1C(=O)C(CC(=O)NCCN1CCOCC1)C[C@@H]2C(=O)N1CCN(C(=O)C2CC2)CC1 (stereo partly specified) | 1.05% (inactive) | –
Nc1ncnc2c1cnn2C1CC(O)C(CO)O1 (stereo unspecified) | -2.15% (inactive) | –
O=C(CSC(=S)N1CCOCC1)c1cc(Br)cc(Br)c1O | -10.4% (inactive) | –
CC[C@]12c3[nH]c4cc(CCC(=O)N(C)C)ccc4c3CCN1C(=O)[C@@H](CC(=O)NCCCn1ccnc1)C[C@@H]2C(=O)N1CCN(C(=O)C2CC2)CC1 | 1.8% (inactive) | –
CCCc1nc2oc3c(OCC)ncnc3c2c2c1COC(C)(C)C2 | 27.7% (inactive) | –
Cc1cc([N+](=O)[O-])c(=O)[nH]c1C | -1.26% (inactive) | –
CCOc1ccccc1-c1cc(C(=O)N2CCOCC2)c2ccccc2n1 | -1.36% (inactive) | –
COc1cccc(C=CC(=O)C=CC=Cc2ccccc2)c1 | – | 16.4 µM (active)
CC(=O)c1sc(NC(=O)CCCOc2ccccc2C)nc1C | -8.51% (inactive) | –
Nc1nnc2c(C(F)(F)F)nc3ccccc3n12 | -1.13% (inactive) | –

SMILES | activity, positive = re-replication | Potency
Cc1csc(NC(=O)C2CCN(S(=O)(=O)c3ccccc3)CC2)n1 | 5.3% (inactive) | –
CC(OC(=O)c1cc2ccccc2[nH]1)C(=O)N(C)c1ccccc1 (stereo unspecified) | 9.46% (inactive) | –
O=C(Cc1ccc(NC(=O)C2CCCN(C(=O)C3CCCCC3)C2)cc1)Nc1cccc(C(=O)N2CCCCC2)c1 (stereo unspecified) | 12.1% (inactive) | –
COc1cc(NS(=O)(=O)c2ccc3ccccc3c2)c2ncccc2c1 | – | 5.17 µM (active)
CSc1nnc(NC(=O)c2nc(S(=O)(=O)Cc3ccc(C)cc3)ncc2Cl)s1 | – | 1.16 µM (active)
COc1ccc(CCNC(=O)c2ccc(NC(=O)CC3SC(N4CCCCC4)=NC3=O)cc2)cc1OC (stereo unspecified) | -0.0243% (inactive) | –
COc1ccc(-c2nnc(SC(C)C(=O)NC3CC3)o2)cc1 (stereo unspecified) | 11.4% (inactive) | –
O=C(Nc1sc2c(c1C(=O)O)CCC2)c1ccccc1F | 0.128% (inactive) | –
CC[C@]12c3[nH]c4ccc(Cl)cc4c3CCN1C(=O)[C@@H](CC(=O)NCCCOC)C[C@@H]2C(=O)N1CCN(C(=O)C2CC2)CC1 | -0.182% (inactive) | –
COc1cccc(C(=O)Nc2ccc(N3CCN(C(=O)c4ccco4)CC3)cc2)c1 | – | 20.6 µM (active)
O=C(Nc1cccc(S(=O)(=O)N2CCCC2)c1)c1cncc(Br)c1 | -0.825% (inactive) | –
CCC(=O)N(Cc1cc2cc(OC)ccc2[nH]c1=O)c1ccccc1C | 11.2% (inactive) | –
Cc1ccc(C)c(S(=O)(=O)N2CCN(c3ncnc4sccc34)CC2)c1 | – | 18.4 µM (active)
O=C(COC(=O)c1ccc(O)cc1O)c1ccc2c(c1)OCCO2 | -0.272% (inactive) | –
Cc1cccc(C)c1NC(=O)C(Cl)C(=O)c1ccccc1 (stereo unspecified) | – | 18.4 µM (active)
CSc1ccc(/C=N/NC(=O)c2cccc(Cl)c2)cc1 | -1.93% (inactive) | –
O=[N+]([O-])c1cccc(/C([O-])=C(/C(=S)Nc2ccccc2F)[n+]2ccccc2)c1 | -4.73% (inactive) | –
COc1ccc(C2=NOC(C(=O)NCc3ccco3)C2)cc1OC (stereo unspecified) | – | 4.61 µM (active)
CCOc1ccc(Br)cc1S(=O)(=O)Nc1ccc(S(=O)(=O)Nc2cc(C)on2)cc1 | -35.5% (inactive) | –
CC(C)(C)Nc1c(-c2cccs2)nc2ccccn12 | 2.19% (inactive) | –
CCOc1ccc(S(=O)(=O)N2CCN(C(=O)c3oc4ccccc4c3C)CC2)cc1 | 4.12% (inactive) | –
CCOC(=O)/C=c1\s/c(=C\c2ccccc2OC)c(=O)n1CC(=O)N1CCOCC1 | 1.44% (inactive) | –

SMILES | activity, positive = re-replication | Potency
CCOc1cc(N2CCOCC2)c(OCC)cc1NC(=O)COc1cccc(Cl)c1 | 1.23% (inactive) | –
CN(Cc1cccs1)C(=O)CN1C(=O)c2ccccc2S1(=O)=O | 2.91% (inactive) | –
CCOc1cccc(=O)c2c(C)n(CC3CCCO3)c(C)c12 (stereo unspecified) | 10.7% (inactive) | –
CN(C)C(=O)CCc1ccc2c3c([nH]c2c1)[C@]1(C)[C@@H](C(=O)N2CCCCC2)C[C@H](CC(=O)NCCC2=CCCCC2)C(=O)N1CC3 | 9.41% (inactive) | –
CCOc1ccccc1NC(=S)C(=C([O-])c1ccc2c(c1)OCCO2)[n+]1ccc(CC)cc1 | – | 2.59 µM (active)
CCOc1cc(N2CCOCC2)c(OCC)cc1NC(=O)c1cc(C)nc2ccccc12 | 4.26% (inactive) | –
Cc1ccc(NC(=O)CCCNC(=O)c2ccc(Cl)cc2)cc1S(=O)(=O)N1CCCCC1 | 29.3% (inactive) | –
COc1cccc(NC(=O)[C@H](Cc2c[nH]c3ccccc23)NC(=O)[C@@H]2Cc3ccccc3CN2)c1 | – | 18.4 µM (active)
COc1ccc(NC(=O)C(=O)NCC(=O)Nc2cccc(C(F)(F)F)c2)cc1 | -3.28% (inactive) | –
CC1=CC(=NNS(=O)(=O)c2ccc([N+](=O)[O-])cc2)CC(C)(C)C1 | 9.01% (inactive) | –
COc1cc(C=O)c(Br)cc1OCC(=O)NCc1ccccc1 | -2.65% (inactive) | –
CC(NC(=O)COC(=O)CCC(=O)c1ccc(Cl)cc1)c1ccccc1 (stereo unspecified) | 0.61% (inactive) | –
Cc1ccc(CCC(=O)Nc2ncc(Cc3cc(Cl)ccc3Cl)s2)o1 | – | 1.16 µM (active)
CSCCNC(=O)c1ccc2nc(Cc3ccccc3F)oc2c1 | 4.94% (inactive) | –
COc1ccc(OC)c(NC(=O)c2sc3nc(C)cc(C)c3c2N)c1 | – | 11.6 µM (active)
COc1cccc2cc(S(=O)(=O)c3ccc(C)cc3)/c(=N/NS(=O)(=O)c3ccc(C)cc3)oc12 | 18.1% (inactive) | –
COc1ccccc1N(CCOc1ccccc1)S(=O)(=O)c1ccccc1 | 16.1% (inactive) | –
COc1cc(Cl)ccc1OCc1cc(C(=O)N2CC[C@@H]3CCCC[C@H]3C2)no1 | – | 16.4 µM (active)
COc1ccc(CCN2CC(C(=O)OCC(=O)NCc3ccccc3Cl)CC2=O)cc1OC (stereo unspecified) | 9.97% (inactive) | –
Cc1nn(-c2ncccn2)c2c1C(=O)CC(C)(C)C2Br (stereo unspecified) | 3.7% (inactive) | –
COc1ccc(-n2nc3c(N4CCC(C(=O)NCc5ccccc5)CC4)nnc(C)c3c2C)cc1 | 4.26% (inactive) | –
COc1ccc(/C=N/NC(=O)CNC(=O)c2ccc(S(=O)(=O)N3CCCC3)cc2)c(OC)c1 | -0.59% (inactive) | –
